From PubChem BioAssay (Tox21)
Where “and” joins values, the source holds several entries; their conditions need not be identical. Equal entries are not always repeated. Records with an inconclusive call do not appear. More than one record can exist for a structure, and the calls need not agree. Calls of active or inactive are those of the source. Unless noted, calls follow the shape of the dose curve; as a rule, active = well fitted curve in the direction sought with a large enough effect in the repeat runs; inconclusive = weak or mixed curves; inactive = no such curve, though single readings can be large; an effect the other way counts as inactive or inconclusive.

Assays:
[1] = qHTS assay to identify small molecule antagonists of the retinoid acid receptor (RAR) signaling pathway - cell viability counter screen (AID 1159551); also: nearly all actives have a fitted effect of over 35% in size; also: potency is read from the fitted curve at half-maximal effect
Method in brief: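 Seed C3RL4 cells; next day add compound, then retinol to 1 uM final; incubate 6 h at 37 C; add CellTiter-Glo; read luminescence after 30 min at RT.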

[2] = qHTS assay to identify small molecule antagonists of the estrogen related receptor (ERR) signaling pathway from Tox21 library - cell viability counter screen (AID 1224834); also: nearly all actives have a fitted effect of over 30% in size; also: potency is read from the fitted curve at half-maximal effect
Method in brief: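 CellTiter-Fluor fluorescence measured; ERR cells; 17.5 h compound incubation at 37 C; 30 min reagent step.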

[3] = target: Luciferin 4-monooxygenase (Photinus pyralis) (UniProt P08659); assay: qHTS assay to identify small molecule inhibitors of firefly luciferase (AID 1224835); also: nearly all actives have a fitted effect of over 25% in size; also: potency is read from the fitted curve at half-maximal effect
Method in brief: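 Quantitative HTS format; KM concentrations of both substrates. Purified P. pyralis FLuc activity quantified from luminescence images.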

[4] = qHTS assay to identify small molecule agonists of the constitutive androstane receptor (CAR) signaling pathway - cell viability counter screen (AID 1224836); also: nearly all actives have a fitted effect of over 45% in size; also: potency is read from the fitted curve at half-maximal effect
Method in brief: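 HepG2 cells stably carrying hCAR and a CYP2B6-2.2kb reporter; 15-concentration compounds plus PK11195 (final 0.75 uM), 23 hr at 37 C/5% CO2. Viability read by CellTiter-Fluor fluorescence.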

[5] = qHTS assay to identify small molecule antagonists of the constitutive androstane receptor (CAR) signaling pathway - cell viability counter screen (AID 1224837); also: nearly all actives have a fitted effect of over 45% in size; also: potency is read from the fitted curve at half-maximal effect
Method in brief: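 Using CellTiter-Fluor, viability is scored in HepG2 cells stably carrying hCAR and a 2.2kb CYP2B6 reporter after 23 hr compound exposure across 15 concentrations, with CITCO present at 50 nM.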

[6] = target: Nuclear receptor subfamily 1 group I member 3 (Homo sapiens) (UniProt Q14994); assay: qHTS assay to identify small molecule antagonists of the constitutive androstane receptor (CAR) signaling pathway (AID 1224838);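 also: HepG2 cells stably expressing hCAR with CYP2B6 luciferase reporter stimulated by CITCO; nearly all actives have a fitted effect of over 40% in size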; also: potency is read from the fitted curve at half-maximal effect
Method in brief: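 Reporter luminescence was quantified after 24 h exposure of hCAR/CYP2B6-2.2kb double-stable HepG2 cells to compounds at 15 concentrations in the presence of 50 nM CITCO final.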

[7] = target: Nuclear receptor subfamily 1 group I member 3 (Homo sapiens) (UniProt Q14994); assay: qHTS assay to identify small molecule agonists of the constitutive androstane receptor (CAR) signaling pathway (AID 1224839); also: nearly all actives have a fitted effect of over 15% in size; also: potency is read from the fitted curve at half-maximal effect
Method in brief: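 HepG2 cells stably co-transfected with hCAR and a CYP2B6-2.2kb luciferase reporter; compounds at 15 concentrations with 0.75 uM PK11195 present. After 24 hr at 37 C, luciferase read by ONE-Glo luminescence.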

[8] = qHTS assay to identify small molecule antagonists of the estrogen related receptor signaling pathway with the pleiotropic PPARgamma coactivator (PGC) from Tox21 10K library - cell viability counter screen (AID 1224840; active = well fitted cell-killing curve with a large enough effect in the repeat runs, not every such curve was filed as active; also: nearly all actives have a fitted effect of over 40% in size; also: potency is read from the fitted curve at half-maximal effect)
Method in brief: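 Here the PGC/ERR cells serve as a cytotoxicity control: they are exposed to compounds for 17.5 hours at 37 C, and live-cell signal is quantified using CellTiter-Fluor fluorescence.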

[9] = target: Thyrotropin receptor (Homo sapiens) (UniProt P16473); assay: qHTS assay to identify small molecule agonists of the thyroid stimulating hormone receptor (TSHR) signaling pathway (AID 1224843; calls by dose curve; also: nearly all actives have a fitted effect of over 45% in size; also: potency is read from the fitted curve at half-maximal effect)
Method in brief: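 TSHR-expressing HEK293 cells (800 per well) were exposed to compounds for 30 min at room temperature. cAMP was then detected by HTRF competition with cAMP-d2 and anti-cAMP cryptate, read after 1 h at room temperature. Fifteen concentrations, triplicate.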

[10] = qHTS assay to identify small molecule agonists of the hypoxia (HIF-1) signaling pathway - cell viability counter screen (AID 1224844; calls by dose curve; also: nearly all actives have a fitted effect of over 50% in size; also: potency is read from the fitted curve at half-maximal effect)
Method in brief: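 Multiplexed with the HRE beta-lactamase assay, this viability read used CellTiter-Glo luminescence (30 min, RT) on HRE-bla ME-180 cells treated 17 hrs with compounds in 0.5% dialyzed FBS medium.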

[11] = qHTS assay to identify small molecule antagonists of the estrogen related receptor signaling pathway with the pleiotropic PPARgamma coactivator (PGC) from Tox21 10K library (AID 1224841; call rule not given here; also: series mostly up to about 92 µM; actives are mostly falling curves and most rising ones were filed inactive; nearly all actives have a fitted effect of over 50% in size)
Method in brief: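 Each well held 2,000 PGC/ERR cells, pre-incubated six hours (37 C, 5% CO2). Test substances in DMSO were added by pin tool and left for 18 h at 37 C before luciferase detection by One-Glo.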

[12] = qHTS assay to identify small molecule agonists of the estrogen related receptor signaling pathway with the pleiotropic PPARgamma coactivator (PGC) from Tox21 10K library (AID 1224842); also: nearly all actives have a fitted effect of over 15% in size
Method in brief: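 PGC/ERR reporter cells (NTP line) were seeded 2,000 per well, rested 6 h at 37 C/5% CO2, then pin-dosed with compounds in DMSO for 18 h at 37 C; luciferase read by One-Glo luminescence after 30 min at room temperature.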

[13] = qHTS assay to identify small molecule antagonists of the estrogen related receptor (ERR) signaling pathway - cell viability counter screen (AID 1224818);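 also: series mostly up to about 46 µM; viability measured after 17.5 h of compound exposure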
Method in brief: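 In the same ERR cell assay, compound-treated wells (17.5 h, 37 C) were multiplexed with a fluorogenic viability reagent, CellTiter-Fluor, read after 30 min to flag cytotoxic substances.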

[14] = qHTS assay to identify small molecule antagonists of the estrogen related receptor signaling pathway with the pleiotropic PPARgamma coactivator (PGC) cell viability counter screen (AID 1224822; also: series mostly up to about 46 µM)
Method in brief: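 Compounds in DMSO, with positive and negative controls, were applied to PGC/ERR cells (2,000/well) and left 17.5 h at 37 C before CellTiter-Fluor detection.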

[15] = qHTS assay to identify small molecule antagonists of the retinoic acid receptor (RAR) signaling pathway (AID 1159552; also: potency is read from the fitted curve at half-maximal effect; nearly all actives have a fitted effect of over 50% in size)
Method in brief: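 Retinol signaling pathway inhibitors screened in C3RL4 RARE-luciferase reporter cells seeded overnight at 37 C, then compounds added with 1 uM (final) retinol as pathway substrate. After 6 hr at 37 C, luciferase luminescence read after 30 min at room temperature.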

Measured: Potency

Nuclear receptor subfamily 1 group I member 3 (Homo sapiens), sequence (Q14994 whole entry, looked up): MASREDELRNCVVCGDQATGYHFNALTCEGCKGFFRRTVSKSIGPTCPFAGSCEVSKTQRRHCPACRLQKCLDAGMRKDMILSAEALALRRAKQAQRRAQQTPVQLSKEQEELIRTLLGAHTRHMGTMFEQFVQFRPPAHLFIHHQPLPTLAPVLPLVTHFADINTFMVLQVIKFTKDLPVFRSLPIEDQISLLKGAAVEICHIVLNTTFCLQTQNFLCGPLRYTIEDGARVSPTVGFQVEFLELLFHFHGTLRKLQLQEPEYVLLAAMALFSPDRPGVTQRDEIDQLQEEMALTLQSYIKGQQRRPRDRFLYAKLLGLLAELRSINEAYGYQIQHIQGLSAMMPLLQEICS
Thyrotropin receptor (Homo sapiens), sequence (P16473 whole entry, looked up): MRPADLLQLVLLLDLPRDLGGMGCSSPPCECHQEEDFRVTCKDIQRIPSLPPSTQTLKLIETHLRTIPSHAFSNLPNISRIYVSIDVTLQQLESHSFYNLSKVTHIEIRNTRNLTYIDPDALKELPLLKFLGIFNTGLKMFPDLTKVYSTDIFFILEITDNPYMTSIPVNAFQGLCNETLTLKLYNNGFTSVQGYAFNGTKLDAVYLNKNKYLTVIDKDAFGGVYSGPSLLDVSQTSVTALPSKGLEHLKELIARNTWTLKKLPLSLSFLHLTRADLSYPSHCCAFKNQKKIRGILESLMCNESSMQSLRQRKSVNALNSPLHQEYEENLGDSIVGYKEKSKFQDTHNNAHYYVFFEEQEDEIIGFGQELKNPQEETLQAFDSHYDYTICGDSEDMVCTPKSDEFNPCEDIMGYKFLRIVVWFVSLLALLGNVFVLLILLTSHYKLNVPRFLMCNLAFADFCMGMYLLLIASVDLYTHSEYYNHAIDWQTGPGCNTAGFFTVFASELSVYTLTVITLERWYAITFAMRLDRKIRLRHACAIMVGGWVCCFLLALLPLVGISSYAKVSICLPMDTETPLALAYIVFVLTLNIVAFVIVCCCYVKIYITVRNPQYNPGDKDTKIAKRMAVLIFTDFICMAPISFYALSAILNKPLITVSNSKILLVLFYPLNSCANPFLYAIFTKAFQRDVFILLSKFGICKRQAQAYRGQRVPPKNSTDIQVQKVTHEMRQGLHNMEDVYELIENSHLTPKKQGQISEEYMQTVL
Luciferin 4-monooxygenase (Photinus pyralis), sequence (P08659 whole entry, looked up): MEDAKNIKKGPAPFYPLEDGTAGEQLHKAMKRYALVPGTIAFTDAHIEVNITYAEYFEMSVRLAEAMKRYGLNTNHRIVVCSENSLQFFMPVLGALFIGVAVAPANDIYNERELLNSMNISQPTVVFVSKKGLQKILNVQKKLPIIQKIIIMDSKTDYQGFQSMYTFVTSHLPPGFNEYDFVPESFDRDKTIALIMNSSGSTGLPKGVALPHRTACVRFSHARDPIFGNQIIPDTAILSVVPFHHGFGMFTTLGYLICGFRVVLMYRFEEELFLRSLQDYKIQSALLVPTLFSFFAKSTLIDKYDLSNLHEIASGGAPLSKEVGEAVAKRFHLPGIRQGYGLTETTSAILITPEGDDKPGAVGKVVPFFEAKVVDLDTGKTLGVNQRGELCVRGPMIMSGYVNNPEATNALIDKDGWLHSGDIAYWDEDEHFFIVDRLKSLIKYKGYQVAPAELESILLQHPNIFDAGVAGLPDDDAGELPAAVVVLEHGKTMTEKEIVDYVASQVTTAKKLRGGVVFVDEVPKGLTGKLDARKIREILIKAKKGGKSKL

CCOP(=S)(OCC)SCSC(C)(C)C
not listed: [11] | [12] | [13] | [14] | [15]
inactive: all other assays above

CCNCC
not listed: [3] | [6] | [7] | [13] | [14] | [15]
inactive: all other assays above

ClC(Cl)(Cl)c1ccccc1
not listed: [3] | [11] | [12] | [13] | [14] | [15]
inactive: all other assays above

c1ccc(C2CO2)cc1 (stereo not given)
inactive: [1] | [2] | [5] | [8] | [9] | [10]

COc1ccc(CO)cc1
inactive: [1] | [2] | [4] | [5] | [8] | [9] | [10]

CCN(CC)C(=O)C(C)Oc1cccc2ccccc12 (stereo not given)
inactive and 30.6 µM (active): [9]
active: [7] 54.9 µM and 61.1 µM
inactive: [1] | [4] | [5] | [6] | [8] | [10]

N#CCCCCC#N
not listed: [13] | [14] | [15]
inactive: all other assays above

CCC/C=N/O
inactive: [1] | [2] | [5] | [6] | [7] | [8] | [10]

CNC(=S)S
not listed: [11] | [12] | [13] | [14] | [15]
inactive: all other assays above

Cc1ccc([N+](=O)[O-])cc1
not listed: [11] | [12] | [13] | [14] | [15]
inactive: all other assays above

CCNc1nc(Cl)nc(NC(C)(C)C#N)n1
inactive: [1] | [2] | [5] | [6] | [7] | [8] | [9] | [10]

COP(=O)(NC(C)=O)SC (stereo not given)
not listed: [9] | [11] | [12] | [13] | [14] | [15]
inactive: all other assays above

CCCCCCCCCC(CC)c1ccc(S(=O)(=O)O)cc1 (stereo not given)
61.8 µM (active) and inactive: [2]
inactive: [1] | [13] | [14] | [4] | [5]

CN(C)c1nc(=O)n(C2CCCCC2)c(=O)n1C
not listed: [11] | [12] | [13] | [14] | [15]
inactive: all other assays above

C[N+](C)(C)CC(=O)O
not listed: [6] | [7] | [9] | [11] | [12] | [15]
inactive: all other assays above

CNC(=O)CSP(=S)(OC)OC
inactive: [1] | [2] | [5] | [6] | [7] | [8] | [9] | [10]

CCC[CH2][Sn]([Cl])([CH2]CCC)[CH2]CCC
inactive: [7]
active: [1] 3.86 µM and 8.63 µM | [2] 2.17 µM and 1.22 µM | [3] 31.8 µM and 39.9 µM | [5] 1.54 µM and 686 nM | [6] 244 nM and 386 nM | [8] 1.09 µM and 864 nM | [10] 310 nM and 1.1 µM

CC(C)Nc1nc(Cl)nc(NC(C)C)n1
not listed: [13] | [14] | [15]
inactive: all other assays above

ClCc1ccccn1
not listed: [3] | [11] | [12] | [13] | [14] | [15]
inactive: all other assays above

O=[N+]([O-])c1ccc(Cl)c([N+](=O)[O-])c1
inactive: [3] | [7] | [12]
active: [15] 13.9 µM and 12.2 µM | [2] 24.7 µM and 38.6 µM | [4] 19.6 µM and 24.3 µM | [5] 22 µM and 17.2 µM | [6] 19.6 µM and 15.4 µM | [8] 49.3 µM and 27.3 µM | [10] 19.8 µM and 13.8 µM

[Cl-].[Cl-].[Cl-].[Fe+3]
inactive: [1] | [2] | [4] | [5] | [8] | [10]

N#Cc1cccnc1
not listed: [13] | [14] | [15]
inactive: all other assays above
